Data on seven compounds can be found in PubChem BioAssay.

Structures are written as SMILES. Results filed as inconclusive are left out. Active and inactive are the calls of the source.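 How the source made its calls, unless noted: active means inhibition over a set limit, the all-compound mean plus 3 SD, in both replicate runs; inconclusive means over that limit in just one replicate run; inactive means at or under that limit in both runs.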

Assay [1] is described as follows: Her2 expression decrease, cell viability multiplex – SKBR3 breast tumor cells, AlphaScreen, ATP viability, primary screen (AID 461;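 active means Her2 level under about 52% in both replicate screens, with viability over 70% of control, limit read from the data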;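 on Her2 level: lower value means less Her2 protein in the cells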;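 on viability: percent of carrier control wells set as 100% viability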). Particulars: SKBR3 Her2 protein level, 18-24 h, measured here: SKBR3 viability, ATP luminescence, at 10 µM.
Assay [2] has as its target Receptor tyrosine-protein kinase erbB-2 (Homo sapiens) (UniProt P04626). The description is as above. Particulars: 18-24 h, at 10 µM, stronger effect = lower value.
A short description of assay [3]: reduced viability of SK-BR-3 breast cancer cells – cell-based, 24 h, human, pilot screen (AID 572;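 active means viability at or below 10% of carrier control in both of two separate runs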;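 further: compound exposure lasted between 18 and 24 h rather than exactly 24 h; 100% = carrier-treated control wells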). Particulars: SK-BR-3 viability, CellTiter-Glo luminescence, at 10 µM, stronger effect = lower value. (In general: In ATP-based viability assays light output follows the ATP content of the culture.)
A short description of assay [4]: HUVEC growth inhibition – cell-based, human, primary screen (AID 575;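 active means viability at or below 30% in both replicate assays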;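 further: 100% = median of untreated cell wells with 0.1% DMSO on each plate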). Particulars: HUVEC proliferation, CellTiter-Glo luminescence, 72 h; at 10 µM; stronger effect = lower value.
The nature of assay [5]: H69AR cell proliferation blockers – human, duplicate replicates, primary screen (AID 580;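 active means viability at or under a set limit in both replicates, limit being median viability minus 3 SD, cut at about 48% in these data, passing the limit was not always enough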;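 further: 100% = mean luminescence of untreated wells and 0% = no signal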). Particulars: H69AR lung tumor cells viability, ATP luminescence, 72 h; at 10 µM; stronger effect = lower value.
The nature of assay [6]: MRP1 drug-resistance reversers in H69AR cells – cell-based, doxorubicin co-treatment, pilot screen (AID 601;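 active means viability loss from added drug above about 55%, and viability with drug at most 40%, in both replicates, limit read from the data, passing the limit was not always enough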). Particulars: CellTiter-Glo, 72 h, at 10 µM; for differential viability (reversal): stronger effect = higher value.
The nature of assay [7]: yeast transport mutant growth inhibition pilot in 384-well plates, post-Golgi transport modulator project (AID 636; in the data active means inhibition above about 31%). Particulars: absorbance 615 nm, about 18 h, stronger effect = higher value.
The nature of assay [8]: growth suppression of yeast trafficking mutant, preliminary HTS, modulators of trafficking downstream of Golgi apparatus project, 1536-format plate, OD 615 nm (AID 637; in the data active means inhibition above about 30%). The conditions noted are these: yeast transport mutant growth, absorbance 615 nm, 18 h; stronger effect = higher value.
Assay [9] is described as follows: S. cerevisiae growth inhibition in permissive medium (OD615), pilot counter-assay for S. cerevisiae lifespan shortening project, permissive growth control (AID 705;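 active means growth inhibition above 25% in both replicates, a cutoff set 3 SD above the mean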). The conditions noted are these: OD615, 24 h, at 10 µM, stronger effect = higher value.
Assay [10] in a line: S. cerevisiae growth inhibition in restrictive medium, OD615, pilot screen, restrictive growth control, yeast lifespan reduction project (AID 706;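 active means growth inhibition above a set limit, 3 SD over mean compound inhibition, in both replicates, cut at about 43% in these data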;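 further: modified DeaD lifespan yeast strain shifted to restrictive glucose medium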). The conditions noted are these: OD615, 48 h, at 10 µM, stronger effect = higher value.
Assay [11] is described as follows: doxorubicin toxicity protection in MRP-1 cells – H69AR cells, CellTiter-Glo, duplicate, MRP-1 activator project, pilot screen (AID 807;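 active means viability increase at or above a cutoff of the median across tested compounds plus 3 SD, cut at about 8.5% in these data, passing the limit was not always enough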;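 further: compound pretreatment 18-22 h then 72 h combined with doxorubicin; 0% = doxorubicin alone and 100% = vehicle without doxorubicin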). Particulars: H69AR viability with doxorubicin, CellTiter-Glo luminescence; at 10 µM; stronger effect = higher value.
Assay [12] in a line: viability of HCT116 without oncogenic beta-catenin – human colon tumor cells, pilot screen (AID 823;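 active means cell viability at or below a set limit in both duplicate runs, the limit being the all-compound median minus 4 SD, cut at about 23% in these data, passing the limit was not always enough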;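 further: 0% = wells killed by 20 µM Hyamine and 100% = untreated DMSO cell wells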). Particulars: HCT116 beta-catenin knockout viability, CellTiter-Glo, 60 h; at 10 µM; stronger effect = lower value.
Assay [13] in a line: viability of PTEN-null HCT116 cells – cell-based, HCT116 clonal line, CellTiter-Glo, pilot screen (AID 824;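 active means viability at or below 27.92% in each of two runs, the all-compound median minus 4 SD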;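 further: 0% = 20 µM Hyamine control and 100% = vehicle cell control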). Particulars: HCT116 PTEN-deleted viability, 60 h, at 10 µM, stronger effect = lower value.
Assay [14] can be described thus: RAM pathway blockade in budding yeast – dse1pr::URA3 reporter, 5-FOA selection, pilot screen (AID 869).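 Further: 0% = DMSO wells with no growth and 100% = 10 µM 1-NA-PP1 with full growth; RAM network block rescues cells from 5-FOA so hits raise OD615 growth.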 The conditions noted are these: S. cerevisiae dse1pr::URA3 5-FOA growth, OD615, 2 d; at 10 µM; stronger effect = higher value; strain carries analog-sensitive mutant Cbk1 kinase.
A short description of assay [15]: RAM signaling pathway blockade in yeast – S. cerevisiae, Pdr1DBD-CYC8 efflux-inhibited sensitized strain, primary screen (AID 1298;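 active means RAM network inhibition above 8.4% in each of two replicates, 3 SD over the compound average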;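 further: 0% = DMSO untreated cells without growth and 100% = 10 µM 1-NA-PP1 full growth; higher means more yeast growth rescued from 5-FOA killing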). Particulars: S. cerevisiae cbk1-as DSE1-URA3 strain, 5-FOA growth OD615, 2 d; at 50 µM; stronger effect = higher value.
Where [16] appears, read: H69AR cells + 2 uM doxorubicin, measured here: viability with 2 uM doxorubicin, stronger effect = lower value.
[17] abbreviates: H69AR cells, compound alone cytotoxicity.

Receptor tyrosine-protein kinase erbB-2 (Homo sapiens), sequence (P04626 whole entry, looked up): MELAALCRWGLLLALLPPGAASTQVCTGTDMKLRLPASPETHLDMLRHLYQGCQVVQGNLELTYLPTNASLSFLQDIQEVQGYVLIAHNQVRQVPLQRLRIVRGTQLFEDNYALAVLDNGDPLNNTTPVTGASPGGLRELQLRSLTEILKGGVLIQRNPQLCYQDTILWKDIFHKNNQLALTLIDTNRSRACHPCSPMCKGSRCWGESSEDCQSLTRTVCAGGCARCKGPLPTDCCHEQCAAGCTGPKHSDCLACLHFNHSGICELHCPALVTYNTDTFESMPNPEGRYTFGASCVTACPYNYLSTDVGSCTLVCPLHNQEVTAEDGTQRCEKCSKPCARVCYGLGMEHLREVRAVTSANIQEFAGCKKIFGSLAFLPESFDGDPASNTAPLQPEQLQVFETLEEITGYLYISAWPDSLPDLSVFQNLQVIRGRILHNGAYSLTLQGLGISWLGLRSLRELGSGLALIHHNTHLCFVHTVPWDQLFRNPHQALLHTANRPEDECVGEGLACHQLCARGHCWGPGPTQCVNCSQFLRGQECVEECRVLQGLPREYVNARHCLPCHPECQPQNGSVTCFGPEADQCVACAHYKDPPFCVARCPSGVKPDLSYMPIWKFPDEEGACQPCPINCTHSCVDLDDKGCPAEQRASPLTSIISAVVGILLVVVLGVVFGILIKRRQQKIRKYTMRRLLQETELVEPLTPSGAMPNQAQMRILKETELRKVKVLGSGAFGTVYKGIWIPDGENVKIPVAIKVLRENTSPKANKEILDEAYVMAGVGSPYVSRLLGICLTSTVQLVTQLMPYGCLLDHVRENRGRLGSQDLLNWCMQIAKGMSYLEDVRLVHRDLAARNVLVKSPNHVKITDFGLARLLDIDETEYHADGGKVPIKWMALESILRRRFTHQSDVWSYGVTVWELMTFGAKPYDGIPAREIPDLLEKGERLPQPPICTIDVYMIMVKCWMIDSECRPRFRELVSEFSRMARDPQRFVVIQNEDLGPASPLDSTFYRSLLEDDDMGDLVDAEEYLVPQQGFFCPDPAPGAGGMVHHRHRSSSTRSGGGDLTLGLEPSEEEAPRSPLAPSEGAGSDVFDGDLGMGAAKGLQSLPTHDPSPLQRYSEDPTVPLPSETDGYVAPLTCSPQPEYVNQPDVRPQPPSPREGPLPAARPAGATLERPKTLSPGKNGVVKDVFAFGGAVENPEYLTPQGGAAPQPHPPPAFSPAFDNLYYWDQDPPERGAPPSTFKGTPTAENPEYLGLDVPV

As to `O=C(Cn1nc(Cc2cccnc2)c2ccccc2c1=O)Nc1ccc2c(c1)OCO2`, the viability (usually a read-out of living cells in per cent, often relative to untreated cells) in [1] is 87%; in assay [3], 87% (inactive); in assay [4], 84.5% (inactive); in assay [5] it was 85.2% (inactive); in [6] (setting [16]), 76.2%; in assay [6] (setting [17]), 85.2%. In addition, the viability in assay [12] was 99% (inactive); in [13], 106% (inactive). Moreover, in assay [2], the Her2 level is 96.5% (inactive). For the same compound, the differential viability (reversal) in assay [6] (H69AR cells + 2 uM doxorubicin) is 9.09% (inactive). Further, the values for the inhibition in [7], in [8] and in [14] were -4.8% (inactive), -0.67% (inactive) and 0.975% (inactive), respectively. Also, the values for the growth inhibition in assay [9] and in assay [10] were 0.565% (inactive) and 7.93% (inactive), respectively. The viability increase in [11] was 2.16% (inactive). Also, the RAM network inhibition in assay [15] was 2.81% (inactive).
With `Cc1cc(N)n2nc(-c3ccccc3)cc2n1`, the viability in [1] was 95%; in [3] it was 95% (inactive); in assay [4], 57.4% (inactive); in assay [5], 80.1% (inactive); in assay [6] (setting [16]) it was 68.5%; in assay [6] (setting [17]) it was 80.1%. Moreover, the viability in [12] was 65.1% (inactive); in assay [13] it was 65.3% (inactive). Also, in assay [2], the Her2 level is 71% (inactive). Moreover, the differential viability (reversal) in assay [6] (H69AR cells + 2 uM doxorubicin) was 11.5% (inactive). For the same compound, the inhibition (commonly the relative decrease from the control value, in per cent) was -1.82% (inactive) in assay [7], -0.33% (inactive) in [8] and 1.33% (inactive) in [14]. Besides, the growth inhibition in [9] is -14.1% (inactive); in [10], -13.9% (inactive). Further, the viability increase in assay [11] was -3.46% (inactive). In addition, in assay [15], the RAM network inhibition was 4.23% (inactive).
Turning to `CCOc1ccc(-c2nnc(SCC(=O)N3CCN(c4ccccc4)CC3)o2)cc1`, the viability in assay [1] was 103%; in assay [3], 103% (inactive); in assay [4], 99.5% (inactive); in assay [5] it was 86.5% (inactive); in assay [6] (setting [16]), 88.5%; in assay [6] (setting [17]) it was 86.5%. For the same compound, the viability in [12] is 102% (inactive); in [13], 97.3% (inactive). Further, in [2], the Her2 level was 96% (inactive). In assay [6] (H69AR cells + 2 uM doxorubicin), the differential viability (reversal) was -2.04% (inactive). The inhibition in assay [7] is -3.73% (inactive); in assay [8] it was -3.28% (inactive); in assay [14], 2.71% (inactive). Moreover, the growth inhibition in assay [9] was -3.14% (inactive); in assay [10], 2.85% (inactive). Further, the viability increase in assay [11] was -0.66% (inactive). In addition, in [15], the RAM network inhibition is 3.72% (inactive).
For the compound `Cc1c(C)c2ccc(OC3CCCCC3=O)cc2oc1=O` (centres undefined), the viability in assay [1] was 100%; in [3], 100% (inactive); in assay [4], 82.6% (inactive); in assay [5], 85.8% (inactive); in [6] (setting [16]), 75.4%; in assay [6] (setting [17]), 85.8%. The viability was 104% (inactive) in assay [12] and 101% (inactive) in assay [13]. Further, the Her2 level in assay [2] was 112% (inactive). Further, in [6] (H69AR cells + 2 uM doxorubicin), the differential viability (reversal) was 10.4% (inactive). The inhibition in [7] was -1.92% (inactive); in assay [8], -2.67% (inactive); in assay [14] it was 0.48% (inactive). In addition, the growth inhibition in assay [9] is -16.6% (inactive); in assay [10], -7.25% (inactive). For the same compound, the viability increase in assay [11] was 0.57% (inactive). Moreover, in assay [15], the RAM network inhibition is 1.93% (inactive).
Consider `COc1ccccc1NC(=O)N1CCN(c2cccc(C(F)(F)F)c2)CC1`, for which the viability in [1] was 89%; in assay [3] it was 89% (inactive); in assay [4] it was 78.1% (inactive); in assay [5], 95.2% (inactive); in assay [6] (setting [16]), 78.2%; in assay [6] (setting [17]), 95.2%. The results for the viability in assay [12] and in [13] were 89.5% (inactive) and 84.7% (inactive), respectively. Further, in [2], the Her2 level is 98.5% (inactive). In addition, the differential viability (reversal) in [6] (H69AR cells + 2 uM doxorubicin) is 16.9% (inactive). Further, the figures for the inhibition in [7], in assay [8] and in [14] were -3.11% (inactive), -10.3% (inactive) and 0.115% (inactive), respectively. Moreover, the figures for the growth inhibition in assay [9] and in assay [10] were -10.8% (inactive) and 3.75% (inactive), respectively. Moreover, the viability increase in [11] is 2.13% (inactive). The RAM network inhibition in assay [15] was 2.91% (inactive).
In the case of `CC(=O)Nc1cc(N2C(=O)CCC2=O)ccc1Cl`, the viability is 93% in [1]; 93% (inactive) in assay [3]; 110% (inactive) in assay [4]; 103% (inactive) in assay [5]; 90.5% in [6] (setting [16]); 103% in [6] (setting [17]). Also, the values for the viability in [12] and in [13] were 102% (inactive) and 103% (inactive), respectively. Besides, in [2], the Her2 level was 97% (inactive). Moreover, the differential viability (reversal) in assay [6] (H69AR cells + 2 uM doxorubicin) is 12.4% (inactive). In addition, the inhibition in assay [7] was 0.4% (inactive); in [8] it was 6.45% (inactive); in [14], 1.19% (inactive). Also, the results for the growth inhibition in assay [9] and in assay [10] were -10.2% (inactive) and -12.5% (inactive), respectively. Also, the viability increase in assay [11] is -1.29% (inactive). Further, the RAM network inhibition in assay [15] was 1.88% (inactive).
Turning to `O=C(NCc1ccccc1)C1CCN(S(=O)(=O)c2cccc3cccnc23)CC1`, the viability in assay [1] is 96.5%; in assay [3], 96.5% (inactive); in [4], 99% (inactive); in assay [5], 98.2% (inactive); in assay [6] (setting [16]), 95.4%; in [6] (setting [17]) it was 98.2%. Moreover, the results for the viability in assay [12] and in [13] were 99.2% (inactive) and 96.3% (inactive), respectively. Further, the Her2 level in assay [2] is 104% (inactive). The differential viability (reversal) in assay [6] (H69AR cells + 2 uM doxorubicin) was 2.76% (inactive). Besides, the results for the inhibition in assay [7], in [8] and in [14] were 0.67% (inactive), -2.79% (inactive) and 1.52% (inactive), respectively. Besides, the results for the growth inhibition in [9] and in [10] were 0.255% (inactive) and -4.87% (inactive), respectively. Also, the viability increase in [11] is -2.29% (inactive). In addition, the RAM network inhibition in assay [15] is -0.57% (inactive).
